Laboratory results published in PubChem BioAssay (NCI).
Compounds without any hit were thinned out: in the full panel of roughly 83,000, 20% have a hit.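 How to read the values: 0–100, growth inhibition (40 = 60% inhibited); 0, no net growth; -100 to 0, cell death (-40 = 40% of starting cells died; -100 = all dead).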 Unmarked numbers belong to inactive results. Calls of active or inactive are those of the source. How the source made its calls: active means growth percent below 10; inactive means the rest.

How the values were obtained:
Assay in all cases: NCI-60 one-dose screen, 48 h (100 = growth as untreated, 0 = no growth, -100 = all killed)
Conditions in all cases: 10 µM unless noted
[1] = system: SK-MEL-2 melanoma
[2] = system: EKVX NSCLC
[3] = system: SN12C renal
[4] = system: UO-31 renal
[5] = system: TK-10 renal
[6] = system: ACHN renal
[7] = system: CAKI-1 renal
[8] = system: A498 renal
[9] = system: CCRF-CEM leukemia
[10] = system: MOLT-4 leukemia
[11] = system: SR leukemia
[12] = system: RPMI-8226 leukemia
[13] = system: OVCAR-8 ovarian
[14] = system: OVCAR-5 ovarian
[15] = system: OVCAR-4 ovarian
[16] = system: SK-OV-3 ovarian
[17] = system: IGROV1 ovarian
[18] = system: OVCAR-3 ovarian
[19] = system: HS 578T breast
[20] = system: NCI/ADR-RES ovarian

| Compound | growth [1] | growth [2] | growth [3] | growth [4] | growth [5] | growth [6] | growth [7] | growth [8] | growth [9] | growth [10] | growth [11] | growth [12] | growth [13] | growth [14] | growth [15] | growth [16] | growth [17] | growth [18] | growth [19] | growth [20] |
| --- | --- | --- | --- | --- | --- | --- | --- | --- | --- | --- | --- | --- | --- | --- | --- | --- | --- | --- | --- | --- |
| NS(=O)(=O)c1ccc(N=Nc2c(O)n(CC(=O)Nc3ccccc3Cl)c3ccccc23)cc1 | 9.55% (active) | 38.1% | 27.6% | 2.95% (active) | 63% | 6.65% (active) | 16.6% | 80.2% | 50.5% | 26.7% | 26.9% | 29% | 1.19% (active) | 56.3% | 53% | 36.7% | 18% | 21.3% | 50.5% | 30.4% |
| O=c1[nH]c2ccc(Cl)cc2cc1CSc1nccc(-c2ccc(Cl)cc2)n1 | 34.5% | 42.8% | 39.9% | 60% | 88.2% | 20.2% | -51.3% (active) | 98.4% | 113% | 85.5% | 88.6% | 71.3% | 42.9% | 66.4% | 38.9% | 69.2% | 59.3% | 86.6% | 33.8% | 56.7% |
| COc1ccc(/C=C2\C(=N)N=C(SCc3nc4ccccc4[nH]3)NC2=O)cc1 | 114% | 109% | 103% | 77.8% | 149% | 109% | 92.8% | 119% | 94.9% | 104% | 103% | 95.8% | 107% | 119% | 102% | 116% | 114% | 110% | 99.5% | 104% |
| COc1cc2c3c(n(CCCN4CCC[C@@H]4CO)c(=O)c2cc1OC)-c1cc2c(cc1C3=O)OCO2 | 120% | -70.6% (active) | -91.7% (active) | -92.5% (active) | 91.4% | -100% (active) | -94.6% (active) | 93.8% | 6.04% (active) | 5.36% (active) | -25.5% (active) | -28.4% (active) | -76.8% (active) | -98.7% (active) | -82.2% (active) | 27.1% | -88.9% (active) | -94.4% (active) | -6.35% (active) | -67.4% (active) |
| COc1ccc(/C=C/c2nc3ccccc3nc2Nc2cccc(C)c2)cc1 | 102% | 89% | 92.7% | 78.4% | 173% | 98.3% | 72.9% | 118% | 98.7% | 82.7% | 85.8% | 95.7% | 98% | 108% | 91.6% | 95.9% | 82.1% | 104% | 92.3% | 105% |
| COc1c(F)ccc(C(=O)Nc2ccc3nc(NC(=O)C4CCCN(S(=O)(=O)c5ccc(C(F)(F)F)cc5)C4)sc3c2)c1F (stereo not given) | 84.7% | 103% | 82.4% | 55.3% | 99.9% | 72.3% | 61.2% | 96.7% | 89.5% | 47.2% | 43.4% | 54.3% | 95.8% | 100% | 69.1% | 103% | 70.5% | 78.2% | 51.4% | 80% |
| COc1ccc(C2=NN(c3ccccc3)C(c3ccc(OC)c(OCc4ccccc4)c3)C2)cc1OC (stereo not given) | 94.1% | 92.4% | 104% | 91.7% | 125% | 110% | 76.7% | 101% | 106% | 97% | 104% | 107% | 96.3% | 110% | 89.8% | 93.4% | 84.1% | 106% | 97.7% | 103% |
